Reference: ChEMBL document CHEMBL3988442, “University of Dundee, Small-Polar-MMV Screening Library” (2021)

System: Trypanosoma cruzi
Assay: Trypanosoma cruzi phosphomannomutase and mannose-1-phosphate guanylyltransferase assay
Assay type: functional
Parameters: scale not given: direction of the effect not stated beside the values
Settings: 10 µM

Row | Structure (SMILES) | Percent Effect [%]
1 | CC(C)c1nc(C2CCCN2CC(=O)Nc2ccc(Cl)cn2)no1 (stereo not drawn) | 5.62
2 | CCN(CC1CCOC1)C(=O)Nc1ccc(-n2cncn2)nc1 (stereo not drawn) | -12.7
3 | O=C(NCc1nn(-c2ccccc2)c2c1CCC2)NC1CC1 | 0.469
4 | CC1CN(CC2CCCCC2)CCN1c1ccc2nncn2n1 (stereo not drawn) | -4.6
5 | O=C1C(NCc2nnc3n2CCCC3)CCCN1c1cccc(F)c1 (stereo not drawn) | -1.6
6 | O=C(Cc1cccnc1)N1CCC(OCc2ccccc2)CC1 | -2.42
7 | CCn1ccnc1CN1CCC(N(C)Cc2ncc(C)o2)C1 (stereo not drawn) | -3.21
8 | NC(=O)c1cc(C2CCCN(CCCOc3ccccc3)C2)n[nH]1 (stereo not drawn) | -0.282
9 | CC(NC(=O)N(C)CCCOc1ccc(F)cc1)c1nncn1C (stereo not drawn) | 0.803
10 | CN(Cc1noc(C2CC2)n1)C1CCN(Cc2nnc(C3CC3)o2)C1 (stereo not drawn) | -6.16
11 | CN(Cc1ccc(F)cc1)[C@@H]1CN(C(=O)c2cccs2)C[C@H]1O | 1.97
12 | CCn1ncc(Br)c1CN(C)S(=O)(=O)c1ccc(C)cc1 | 3.35
13 | Cc1cccc(C(=O)N2CCCCC2c2ccc(CN(C)C)cc2)n1 (stereo not drawn) | 5.92
14 | Cc1cccc(CN2CCc3nnc(CN4CCCC4=O)n3CC2)n1 | -2.06
15 | CC(C)c1nccn1-c1cccc(C2CCCN(C3CCCC3)C2)n1 (stereo not drawn) | 0.197
16 | Cc1ccc2cc(C(=O)NCCn3nc4ccccn4c3=O)[nH]c2c1 | -8.36
17 | Cc1csc(Nc2nccnc2C2CCCN2C(=O)C(C)C)n1 (stereo not drawn) | -4.34
18 | CC(C)(C)c1cn2nc(N3CCCC3Cn3cncn3)sc2n1 (stereo not drawn) | 2.72
19 | CCNC(=O)c1ccc(CNCc2c(C)nn(C)c2N(C)C)cc1 | 5.62
20 | CN(C)c1cc(C(=O)N2CCN(S(C)(=O)=O)CC2)ccn1 | -5.35

Row | Structure (SMILES) | Percent Effect [%]
21 | Cn1ccnc1CN1CCN(Cc2noc(-c3ccccc3)n2)CC1 | -6.02
22 | COCC(C)N(C)C(=O)c1nc(S(C)(=O)=O)n2ccccc12 (stereo not drawn) | -2.35
23 | CS(=O)(=O)NCC1CCCN(C(=O)COc2ccc(F)cc2)C1 (stereo not drawn) | 9.86
24 | CCN(Cc1cccc2c1OCO2)C(=O)C(C)c1cccnc1 (stereo not drawn) | 5.78
25 | Cc1nc(CN2CCC(N(C)Cc3noc(C4CC4)n3)C2)oc1C (stereo not drawn) | 1.31
26 | COC(=O)CC(c1cnn(C)c1)c1oc(C)cc(=O)c1O (stereo not drawn) | -5.33
27 | Cc1cnn(CC2CCCN2C(=O)c2ccc(OC(C)C)nc2)c1 (stereo not drawn) | 0.657
28 | CN1[C@H](CN2CCCC2)C[C@@H]2CN(C(=O)Cc3cccs3)CC[C@@H]21 | -3.56
29 | CC(C)CN1CCC2(CCN(C(=O)c3ccc(F)cc3)CC2)C1=O | 1.5
30 | CC(=O)N1N=C(c2ccccc2)OC1C(=O)NCCC1=CCCCC1 (stereo not drawn) | -0.986
31 | CCC1CN(C(=O)c2ccc(Cl)cc2O)CCN1C(C)C (stereo not drawn) | 6.5
32 | Cn1cc(-c2nc(CN3CCc4c(ncn4C4CC4)C3)cs2)cn1 | 3.54
33 | O=C(NCCn1nc2ccccn2c1=O)c1cccc2[nH]ncc12 | 6.29
34 | COc1ncccc1CNC(=O)NCCNC(=O)c1ccco1 | 6.83
35 | Cc1cnn(CCNCc2nnc(C3CC3)o2)c1 | 0.746
36 | COc1ccc(S(N)(=O)=O)cc1C(=O)N(C)Cc1cc(C)on1 | 1.41
37 | O=S(=O)(CCCN1CCCC1Cn1cncn1)c1ccccc1 (stereo not drawn) | 1.49
38 | O=C(NCC(=O)N1CCc2ccccc2C1)c1ccoc1 | -7.46
39 | CC(=O)N1[C@H](CN(C)C)C[C@@H]2CN(C(=O)c3cccc(F)c3)CC[C@@H]21 | -3.19

Biological target: T1, Arginase-2, mitochondrial (Homo sapiens) (UniProt P78540)
T1 sequence (whole entry): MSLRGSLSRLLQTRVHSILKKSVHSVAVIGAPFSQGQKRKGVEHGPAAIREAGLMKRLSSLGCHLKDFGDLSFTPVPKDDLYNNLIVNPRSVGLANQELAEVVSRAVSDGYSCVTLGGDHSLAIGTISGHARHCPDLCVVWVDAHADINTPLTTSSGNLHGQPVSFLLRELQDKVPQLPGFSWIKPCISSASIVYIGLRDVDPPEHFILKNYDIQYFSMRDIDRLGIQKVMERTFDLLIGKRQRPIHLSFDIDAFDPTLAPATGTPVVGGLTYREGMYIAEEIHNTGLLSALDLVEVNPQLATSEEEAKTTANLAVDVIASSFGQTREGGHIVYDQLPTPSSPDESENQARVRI
Assay: in vitro enzyme assay to detect the production of urea directly proportional to the activity of Arginase II; also: in the data most compounds retested in dose-response had high values
Assay type: functional
Parameters: scale not given: direction of the effect not stated beside the values
Settings: 33.3 µM

Row | Structure (SMILES) | Percent Effect [%]
40 | CC(C)c1nc(C2CCCN2CC(=O)Nc2ccc(Cl)cn2)no1 (stereo not drawn) | -4.88
41 | CCN(CC1CCOC1)C(=O)Nc1ccc(-n2cncn2)nc1 (stereo not drawn) | 0
42 | O=C(NCc1nn(-c2ccccc2)c2c1CCC2)NC1CC1 | 2.05
43 | CC1CN(CC2CCCCC2)CCN1c1ccc2nncn2n1 (stereo not drawn) | -0.82
44 | O=C1C(NCc2nnc3n2CCCC3)CCCN1c1cccc(F)c1 (stereo not drawn) | 6.56
45 | O=C(Cc1cccnc1)N1CCC(OCc2ccccc2)CC1 | -0.35
46 | CCn1ccnc1CN1CCC(N(C)Cc2ncc(C)o2)C1 (stereo not drawn) | 3.1
47 | NC(=O)c1cc(C2CCCN(CCCOc3ccccc3)C2)n[nH]1 (stereo not drawn) | 6.15
48 | CC(NC(=O)N(C)CCCOc1ccc(F)cc1)c1nncn1C (stereo not drawn) | 5.76
49 | CN(Cc1noc(C2CC2)n1)C1CCN(Cc2nnc(C3CC3)o2)C1 (stereo not drawn) | 1.02
50 | CN(Cc1ccc(F)cc1)[C@@H]1CN(C(=O)c2cccs2)C[C@H]1O | -3.1
51 | CCn1ncc(Br)c1CN(C)S(=O)(=O)c1ccc(C)cc1 | 6.2
52 | Cc1cccc(C(=O)N2CCCCC2c2ccc(CN(C)C)cc2)n1 (stereo not drawn) | 27.6
53 | Cc1cccc(CN2CCc3nnc(CN4CCCC4=O)n3CC2)n1 | -2.28
54 | CC(C)c1nccn1-c1cccc(C2CCCN(C3CCCC3)C2)n1 (stereo not drawn) | 0.885
55 | Cc1ccc2cc(C(=O)NCCn3nc4ccccn4c3=O)[nH]c2c1 | 1.23
56 | Cc1csc(Nc2nccnc2C2CCCN2C(=O)C(C)C)n1 (stereo not drawn) | -0.885
57 | CC(C)(C)c1cn2nc(N3CCCC3Cn3cncn3)sc2n1 (stereo not drawn) | 6.15
58 | CCNC(=O)c1ccc(CNCc2c(C)nn(C)c2N(C)C)cc1 | -0.444
59 | CN(C)c1cc(C(=O)N2CCN(S(C)(=O)=O)CC2)ccn1 | -2.46

Row | Structure (SMILES) | Percent Effect [%]
60 | Cn1ccnc1CN1CCN(Cc2noc(-c3ccccc3)n2)CC1 | 3.99
61 | COCC(C)N(C)C(=O)c1nc(S(C)(=O)=O)n2ccccc12 (stereo not drawn) | -2.05
62 | CS(=O)(=O)NCC1CCCN(C(=O)COc2ccc(F)cc2)C1 (stereo not drawn) | 1.23
63 | CCN(Cc1cccc2c1OCO2)C(=O)C(C)c1cccnc1 (stereo not drawn) | 8.4
64 | Cc1nc(CN2CCC(N(C)Cc3noc(C4CC4)n3)C2)oc1C (stereo not drawn) | 0.205
65 | COC(=O)CC(c1cnn(C)c1)c1oc(C)cc(=O)c1O (stereo not drawn) | -3.85
66 | Cc1cnn(CC2CCCN2C(=O)c2ccc(OC(C)C)nc2)c1 (stereo not drawn) | 4.92
67 | CN1[C@H](CN2CCCC2)C[C@@H]2CN(C(=O)Cc3cccs3)CC[C@@H]21 | 0
68 | CC(C)CN1CCC2(CCN(C(=O)c3ccc(F)cc3)CC2)C1=O | 0
69 | CC(=O)N1N=C(c2ccccc2)OC1C(=O)NCCC1=CCCCC1 (stereo not drawn) | 2.21
70 | CCC1CN(C(=O)c2ccc(Cl)cc2O)CCN1C(C)C (stereo not drawn) | 11.5
71 | Cn1cc(-c2nc(CN3CCc4c(ncn4C4CC4)C3)cs2)cn1 | -0.615
72 | O=C(NCCn1nc2ccccn2c1=O)c1cccc2[nH]ncc12 | -3.69
73 | COc1ncccc1CNC(=O)NCCNC(=O)c1ccco1 | 1.33
74 | Cc1cnn(CCNCc2nnc(C3CC3)o2)c1 | -8.4
75 | COc1ccc(S(N)(=O)=O)cc1C(=O)N(C)Cc1cc(C)on1 | -2.87
76 | O=S(=O)(CCCN1CCCC1Cn1cncn1)c1ccccc1 (stereo not drawn) | -4.71
77 | O=C(NCC(=O)N1CCc2ccccc2C1)c1ccoc1 | 1.43
78 | CC(=O)N1[C@H](CN(C)C)C[C@@H]2CN(C(=O)c3cccc(F)c3)CC[C@@H]21 | -12.8
